From PubChem BioAssay
D3 ag = activates the human D3 dopamine receptor | D3R DiscoveRx beta-arrestin cells, luminescence, 90 min | max activation, % | actives 0.58% (n = 410,000) | AID 652048; in the data active = max activation above about 30%
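Agonist-mode cell screen: cells plated at 1500/well and incubated overnight at 37 °C, then exposed to library compounds for 90 min at 37 °C. Detection reagent was added for 30–60 min at room temperature, and luminescence was read.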
D1 agonist = activates the human D1 dopamine receptor. P21728. HEK293 T-REx D1 cells, calcium flux, agonist mode. activation, % at 2 µM. actives 1% (n = 360,000); in the data active = activation above about 30%
Target sequence (P21728 whole entry, looked up): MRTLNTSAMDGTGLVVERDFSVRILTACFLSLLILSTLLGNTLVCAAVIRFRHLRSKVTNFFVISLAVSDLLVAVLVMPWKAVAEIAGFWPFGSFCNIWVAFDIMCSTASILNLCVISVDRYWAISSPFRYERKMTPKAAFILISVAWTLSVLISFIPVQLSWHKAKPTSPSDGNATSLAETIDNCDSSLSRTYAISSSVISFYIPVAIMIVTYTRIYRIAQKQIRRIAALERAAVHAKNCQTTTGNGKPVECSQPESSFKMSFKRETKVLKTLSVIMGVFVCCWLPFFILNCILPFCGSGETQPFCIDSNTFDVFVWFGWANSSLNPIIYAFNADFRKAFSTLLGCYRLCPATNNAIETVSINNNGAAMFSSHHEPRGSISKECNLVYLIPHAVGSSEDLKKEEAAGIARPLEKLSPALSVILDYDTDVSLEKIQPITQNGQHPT
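Inducible HEK293 T-REx D1 cells, force-coupled to calcium signalling, were plated at 4000 cells/well with tetracycline and held overnight at 30 C. After no-wash calcium dye loading, compound-evoked calcium rise over 180 s flagged agonists.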
D3 antag = blocks the human D3 dopamine receptor | actives 2.5% (n = 360,000) | P35462 | max response, negative = inhibition, % | D3R cells, DiscoveRx beta-arrestin luminescence, antagonist mode; hits give low values | AID 652054; in the data active = max response below about -50%; inconclusive = no clear call, values can overlap the other calls
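Cells expressing the human receptor were seeded at 1500 cells/well, incubated overnight at 37 degrees C in 5% CO2, then exposed to library compounds with dopamine controls for 90 minutes at 37 degrees C before luminescent detection.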
D1 potentiator = enhances dopamine response at the human D1 receptor; P21728; HEK293 TREx D1 cells, calcium flux, dopamine EC20 potentiation; potentiation, % at 10 µM; actives 0.036% (n = 360,000); AID 504651; in the data active = potentiation above about 30%
D1 antagonist = blocks dopamine activation of the human D1 receptor; HEK293 TREx D1 cells, calcium flux, dopamine EC80; hits give low values; P21728; activity change, negative = inhibition, % at 10 µM; AID 504652; actives 3.2% (n = 360,000); in the data active = activity change below about -30%
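Allosteric or orthosteric antagonism assessed as attenuation of the calcium response to EC80 dopamine, added 180 s after compound, in induced HEK293 Trex D1 cells loaded with no-wash calcium dye.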
Hits are given with their value; i = inactive; ? = inconclusive; nt = no result shown. The list is not random: actives were taken first. Their share in the collection is about 6%.

SMILES	D3 ag	D1 agonist	D3 antag	D1 potentiator	D1 antagonist
Cc1[nH]c2ccccc2c1/C=C(\C#N)C(=O)NCc1ccccc1	i	i	i	i	i
Nc1nc(N(Cc2ccccc2)Cc2ccccc2)nc(C(F)(F)F)n1	i	i	?	i	-34
O=C(/C=C/c1cccc([N+](=O)[O-])c1)NCCN1C(=O)S/C(=C\c2ccc(F)cc2)C1=O	i	i	i	i	-40
COC(=O)C1=C(C(=O)OC)[C@]2([C@@H]3CC=CCN[C@@H](Cc4ccccc4)C(=O)N3Cc3ccccc3)C=C[C@H]1O2	i	nt	i	nt	nt
COC(=O)/C(=C/c1cccnc1)NC(=O)c1ccccc1	i	i	?	i	i
CCc1ccc(-n2nc(CO)c(C(=O)NCCc3ccccc3)n2)cc1	i	i	nt	i	i
CCCCCCCCCCCCCCCCCCCCCC(=O)Nc1ccn([C@@H]2O[C@H](CO)[C@@H](O)[C@@H]2O)c(=O)n1	i	nt	nt	nt	nt
COC(=O)c1ccccc1NC(=O)Cc1nc(-c2ccc(OC)cc2)no1	i	i	nt	i	i
CS(=O)(=O)N(CC(=O)Nc1ccc2c(c1)OCO2)Cc1ccccc1	i	i	i	i	i
COc1ccccc1N1CCN(C(CNC(=O)C(=O)NCCc2ccccc2)c2cccnc2)CC1 (centres undefined)	i	i	nt	i	i
COc1ccc(Cn2c(=O)c3cccnc3n(CC(=O)Nc3c(C)cc(C)cc3C)c2=O)cc1	i	i	nt	i	i
O=C(Nc1ccccc1C(=O)O)c1ccc(Br)c(S(=O)(=O)NCc2ccccc2)c1	39	i	i	i	i
O=C(COc1ccc2ccc(=O)oc2c1)N1CC[C@@]2(O)CCCC[C@H]2C1	i	i	i	i	-49.1
CN(C)C1(CN=Cc2cc(Cl)cc([N+](=O)[O-])c2O)CCCCC1	i	i	-68	i	i
CN1CCCC(n2nc(Cc3ccc(Cl)cc3)c3ccccc3c2=O)CC1 (centres undefined)	i	nt	-54	nt	nt
Cn1c(=O)c2c(SCC(=O)N3CCc4ccccc43)nc(-c3cccc(F)c3)nc2n(C)c1=O	i	i	nt	i	i
Cc1c(C(=N)C(C#N)C#N)c(=N)oc2c1ccc1ccccc12	i	i	i	i	-41
Cc1ccc(C2CC(c3ccccc3)=NN2C(=S)Nc2ccccc2)o1 (centres undefined)	i	i	-51	i	i
Cc1ccc(C)c(N2CCN(C(=O)CCS(=O)(=O)c3cc(Br)cc4c3N(C(=O)C3CC3)CC4)CC2)c1	i	i	nt	i	i
O=C1C2CCCN2C(=O)N1CCCCN1CCN(c2cccc(Cl)c2)CC1 (centres undefined)	i	i	-58	i	i
O=C(CCN1C(=O)c2ccccc2C1=O)N1CCN(c2ccccc2)CC1	i	i	i	i	i
Fc1ccccc1N1CCN(C2CCN(Cc3c[nH]c4ccccc34)CC2)CC1	i	46	-60	i	i
C=CCOc1ccc(CN(C)c2ccc(S(=O)(=O)N3CCN(C)CC3)cc2[N+](=O)[O-])cc1	i	i	?	i	-36.4
CCOc1cccc(NC(=O)c2ccc(S(=O)(=O)N(C)C)cc2)c1	i	i	i	i	-43
CCc1ccc(-c2cn3c(n2)sc2cc(C(=O)NCCC4=CCCCC4)ccc23)cc1	i	i	nt	i	i
SMILES	D3 ag	D1 agonist	D3 antag	D1 potentiator	D1 antagonist
CCn1c(C)c(CS(=O)(=O)c2ccccc2)[nH]c1=O	i	i	-71	i	i
Cc1nc(CCN2C(=O)c3ccccc3C2=O)cs1	i	i	i	i	i
Cc1ccc(S(=O)(=O)n2nc(OC(=O)c3c(-c4ccccc4Cl)noc3C)cc2N)cc1	i	i	-58	i	i
CCc1cccc(-n2nnc(-c3nc(-c4cccs4)no3)c2N)c1	i	i	nt	i	i
CCc1nn(CC(=O)Nc2ccc(C)c(F)c2)c(=O)c2cc3cc(C)ccc3n12	i	i	nt	i	i
Cc1cc(F)c(F)c(C(=O)N2CCC(C)CC2)c1Cl	i	i	i	i	i
CC(C)C(=O)NC(=S)Nc1ccc(S(=O)(=O)N(C)Cc2ccccc2)cc1	i	i	i	i	-35
COc1cc(NC(=O)CCn2c(-c3ccccc3)cc(C(C)=O)c2C)cc(OC)c1	i	i	nt	i	i
CC1CCN(C(=O)CCc2nc3cc(S(=O)(=O)N(C)C)ccc3n2C)CC1	i	i	i	i	-32
CC1=NOC(=O)/C1=C\c1ccc(-c2ccc(Cl)c(C(=O)O)c2)o1	i	i	i	i	i
CC(C)CCn1c(=O)c2sccc2n2c(CCCC(=O)N3CCC(N4CCCCC4)CC3)nnc12	i	i	i	i	-45
CC(C)C(=O)NC(=S)Nc1ccc(S(=O)(=O)N(C)C)cc1	i	i	i	i	i
